Source: PubChem BioAssay
MRP reversal: reversal of MRP1-mediated doxorubicin resistance, primary screen, H69AR cells, doxorubicin co-treatment. differential viability (reversal), % at 10 µM. 85,000 tested, 0.04% active. H69AR cells + 2 uM doxorubicin, CellTiter-Glo, 72 h;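 active = viability drop by adding the cancer drug above about 55%, with treated viability meeting a 40% cutoff, limit read from the data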;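 also: larger differential means the compound sensitizes cells more to doxorubicin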
MRP-1 activ: H69AR viability gain despite doxorubicin, primary screen, MRP-1 activator project, H69AR cells, CellTiter-Glo; viability rescue; viability increase, % at 10 µM; 140,000 tested, 0.61% active; AID 799, 2007;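 active = viability gain under doxorubicin at or above a set limit, the compound median plus 3 SD, cut at about 4.7% in these data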;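 also: MRP-1 overexpressing cells given doxorubicin 25 µM after compound pretreatment; 18-22 h compound pretreatment then 72 h with doxorubicin before readout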
CYP2C19 act: human CYP2C19 activators, primary screen, biochemical, luminescence; Cytochrome P450 2C19 (Homo sapiens), P33261; activation factor at 5 µM; AID 1025, 2008; recombinant CYP2C19, luciferin-H EGE luminescence; stronger effect = higher value; 0 = fully inhibited enzyme, 1 = untreated enzyme; 96,000 tested, under 10 active;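 active = activation factor of at least 2 at 5 µM in the primary screen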
CYP2C19 inhib: blockers of cytochrome P450 2C19 activity – biochemical, luminescence, ADME assay, primary screen | P33261 | CYP2C19 Supersomes, luciferin-H EGE luminescence, 30 min | inhibition, % at 5 µM | 96,000 tested, 21% active | AID 778, 2007;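 active = CYP2C19 inhibition above a set limit at 5 µM in the primary screen, cut at about 50% in these data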
CYP2C9 act: human CYP2C9 activators, primary screen, biochemical, luminescence; 96,000 tested, 1.4% active; Cytochrome P450 2C9 (Homo sapiens), P11712; AID 1024, 2008; recombinant CYP2C9, luciferin-H conversion; stronger effect = higher value; factor 1 = untreated enzyme, 0 = blocked; activation factor at 5 µM;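 active = activation factor of 2 or more for CYP2C9 at a 5 µM dose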
Target sequence (P11712 whole entry, looked up): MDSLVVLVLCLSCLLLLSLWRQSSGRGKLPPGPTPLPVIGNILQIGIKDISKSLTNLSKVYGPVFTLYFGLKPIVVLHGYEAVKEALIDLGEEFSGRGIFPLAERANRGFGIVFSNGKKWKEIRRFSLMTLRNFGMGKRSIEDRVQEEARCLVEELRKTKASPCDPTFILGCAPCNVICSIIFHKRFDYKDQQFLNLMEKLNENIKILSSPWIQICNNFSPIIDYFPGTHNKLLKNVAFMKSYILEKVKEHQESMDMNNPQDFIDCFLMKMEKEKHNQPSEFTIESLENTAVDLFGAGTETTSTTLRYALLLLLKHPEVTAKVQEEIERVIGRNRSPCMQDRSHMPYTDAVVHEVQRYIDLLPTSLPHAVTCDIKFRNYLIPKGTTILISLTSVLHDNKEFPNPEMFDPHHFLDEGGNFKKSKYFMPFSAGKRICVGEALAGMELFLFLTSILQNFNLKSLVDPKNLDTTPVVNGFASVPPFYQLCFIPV
CYP2C9 inhib: blockers of cytochrome P450 2C9 activity – biochemical, luminescence, ADME assay, primary screen; P11712; CYP2C9 Supersomes, luciferin-H conversion; inhibition, % at 5 µM; 96,000 tested, 20% active; AID 777, 2007;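 active = blocking of liver enzyme CYP2C9 beyond about 50% at 5 µM, limit read from the data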
Hits are given with their value; n = inactive; x = not tested or not shown. The list is not random: actives were taken first. Their share in the collection is about 21%.

SMILES	MRP reversal	MRP-1 activ	CYP2C19 act	CYP2C19 inhib	CYP2C9 act	CYP2C9 inhib
Cc1cc(C)nc(N2CCC(C(=O)N3CCN(c4cc(Cl)ccc4C)CC3)CC2)n1	n	n	n	n	n	51
CN(C)c1nc(N)nc(CSc2nnnn2-c2ccc(C(=O)O)cc2)n1	n	n	n	n	n	n
COc1cccc(OC)c1C(=O)n1nc(C)cc1C	n	n	n	n	n	n
Cn1c(C(=O)O)c(CC(=O)Nc2ccc(F)cc2F)c2ccccc21	n	n	n	78	n	95
Cc1ccc2occ(C3N[C@H](C(=O)O)CS3)c(=O)c2c1 (stereo not given in full)	x	n	n	n	n	n
CCc1nc(SCC(=O)Nc2ccc3c(c2)OCCO3)c2oc3ccccc3c2n1	n	n	n	n	n	51.7
CCc1ccc(N2CC(C(=O)Nc3cccnc3)CC2=O)cc1 (stereo not given)	n	n	n	58.4	n	74.3
O=C(CCN1C(=O)c2ccccc2S1(=O)=O)Nc1ccccc1O	x	n	x	x	x	x
CCC1SC2=NC(C)=C(C(=O)OCCOC)C(/C=C/c3ccccc3OC)N2C1=O (stereo not given)	n	n	n	78.0	n	91.3
N#CCSc1nc(-c2ccccc2)cs1	n	n	n	56	n	n
Cc1ccc(C2=NN=C(NC(=O)CSc3nnc4c5ccccc5n(C)c4n3)SC2)cc1	x	n	x	x	x	x
COC(=O)c1c(C)[nH]c(C)c1-c1ccccc1Cl	n	n	n	61	n	n
O=c1c2ccccc2nnn1CSc1nnc(C2COc3ccccc3O2)n1-c1ccccc1 (stereo not given)	n	n	n	87	n	90
Cc1ccc(S(=O)(=O)N2CCN(c3ccc(C(=O)N4CCOCC4)cc3[N+](=O)[O-])CC2)cc1	x	n	x	x	x	x
C=CCNc1nc2c3ccccc3n(C(C)=O)c2s1	n	n	n	n	n	68
COC(=O)c1ccc(Oc2nc(Nc3ccccc3)nc(N(C)C)n2)cc1	n	n	n	n	n	52.1
Cc1ccc(N(CC(=O)O)S(=O)(=O)c2cccc3nonc23)cc1	n	n	n	n	n	n
O=C(CN1CCCCC1)Nc1cccc(-n2cnnn2)c1	x	n	n	n	n	n
CCOC(=O)c1ccc(NC(=O)COc2ccc(S(=O)(=O)N3CCCC3)cc2)cc1	n	n	n	n	n	n
CCCCCCOC(=O)C(C#N)c1nc2ccccc2nc1N1CCN(CC)CC1 (stereo not given)	n	n	n	n	n	n
CC1CCCC(C)N1CCNC(=O)CCn1nc(-c2ccccc2)ccc1=O (stereo not given)	n	n	n	n	n	n
N=C1/C(=C\c2ccc(SCc3ccco3)o2)C(=O)N=C2SC=NN12	x	n	n	n	n	73.6
c1cnc(Oc2ccc(-c3nnco3)cc2)cn1	n	n	n	53.5	n	n
Cc1cc(OCc2nc(-c3cccs3)no2)cc(C)c1Cl	n	n	n	50	n	n
Fc1ccc(N2CCN(C(c3cccs3)c3nnnn3C3CCCC3)CC2)cc1 (stereo not given)	n	n	n	95.9	n	98.1
SMILES	MRP reversal	MRP-1 activ	CYP2C19 act	CYP2C19 inhib	CYP2C9 act	CYP2C9 inhib
CCc1cc2c(NCC3CCCO3)nc(C)nc2s1 (stereo not given)	n	n	x	x	x	x
COc1ccc(C(=O)Nc2c(N)nc(SCC(=O)N3CCCCCC3)[nH]c2=O)cc1OC	n	n	x	x	x	x
O=C(NCc1cccs1)C1CCC(=O)N1C1CCCCC1 (stereo not given)	n	n	n	n	n	n
Cc1cc(-c2ccccc2)nc(N(C)NC(=O)c2c(F)cccc2F)c1S(C)(=O)=O	n	n	n	50.7	n	69.4
Cc1cc(C(=O)NCCCC(=O)O)c(C)o1	n	n	n	n	n	n
C=CCNC(=O)CN(c1ccccc1OCC)S(=O)(=O)c1ccc(C)cc1	n	n	n	66	n	68
CCOC(=O)c1cc(-c2ccccc2)sc1NC(=O)C(C)N1C(=O)c2ccccc2C1=O (stereo not given)	x	n	x	x	x	x
CCOC(=O)N1CCN(C(=O)C2CC(c3ccccc3OC)=NO2)CC1 (stereo not given)	n	n	n	n	n	n
